Hits are enriched below; roughly 12% of the tested compounds scored in any of these assays.
ALDH1A1 block: qHTS Assay for Inhibitors of Aldehyde Dehydrogenase 1 (ALDH1A1) | 220,000 tested, 7.3% active | Aldehyde dehydrogenase 1A1 (Homo sapiens), P00352 | Purified ALDH1A1, NADH fluorescence, propionaldehyde substrate | Potency, µM (highest dose often 75.3 µM), for the others: at the highest dose activity, negative = inhibition, most hits filed as inhibitors; active means well fitted inhibition curve with a large enough effect, not every such curve was filed as active; inconclusive means small, poorly fitted or top-dose-only effect, or another doubt; inactive means no such curve, though single readings can be large or run the other way;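 further: plate controls were no enzyme wells and a reference inhibitor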
Target sequence (P00352 whole entry, looked up): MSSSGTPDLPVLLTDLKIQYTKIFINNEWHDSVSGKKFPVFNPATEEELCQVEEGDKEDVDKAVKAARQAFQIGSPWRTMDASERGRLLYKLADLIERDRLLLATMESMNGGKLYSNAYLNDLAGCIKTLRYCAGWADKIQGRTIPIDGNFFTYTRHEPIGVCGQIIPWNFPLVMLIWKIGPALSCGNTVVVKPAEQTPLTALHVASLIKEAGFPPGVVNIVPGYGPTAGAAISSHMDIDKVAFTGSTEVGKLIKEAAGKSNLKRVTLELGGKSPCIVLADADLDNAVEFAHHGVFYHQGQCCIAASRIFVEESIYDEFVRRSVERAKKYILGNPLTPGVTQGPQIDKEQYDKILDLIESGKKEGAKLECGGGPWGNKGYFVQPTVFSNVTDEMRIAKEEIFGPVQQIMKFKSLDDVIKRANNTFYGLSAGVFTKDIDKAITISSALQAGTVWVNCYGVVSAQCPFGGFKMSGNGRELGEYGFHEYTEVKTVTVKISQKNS
Sfp PPTase inh: qHTS Assay for Inhibitors of Bacillus subtilis Sfp phosphopantetheinyl transferase (PPTase). 4'-phosphopantetheinyl transferase ffp (Bacillus subtilis), Q9F4F7. Biochemical Sfp PPTase activity, qHTS. Potency, µM, for the others: largest response in the series, negative = inhibition, most hits filed as inhibitors. 310,000 tested, 3.5% active. AID 1490, 2009;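 further: the enzyme is Sfp with the accession as filed and its product quenches rhodamine fluorescence; 0% = enzyme reaction without inhibitor and -100% = no enzyme wells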
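Fluorescence-quenching assay: 15 nM Sfp-PPTase preincubated 15 min at room temperature with compound, then 5 uM rhodamine-CoA and 12.5 uM BHQ-2-labelled YbbR peptide added. Fluorescence (ex 525/em 598 nm) read at start and after 30 min; difference gives rate.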
PLK1 PBD block: qHTS for Inhibitors of PLK1-PDB (polo-like kinase 1 - polo-box domain): Primary Screen | Serine/threonine-protein kinase PLK1 (Homo sapiens), P53350 | Plk1 PBD binding of FITC phosphopeptide, fluorescence polarization | Potency, µM, for inactives: max response, negative = inhibition, hits mostly inhibitors | 360,000 tested, 2.8% active; further: series mostly up to about 57 µM; nearly all actives have a fitted effect of over 65% in size
RORg inh: qHTS for inhibitors of ROR gamma transcriptional activity; Drosophila S2 Gal4-RORgamma UAS-luciferase reporter, 20 h; 310,000 tested, 5.4% active; Potency, µM (highest dose often 53.6 µM), for inactives: top-dose activity change, negative = inhibition, most hits filed as inhibitors; further: nearly all actives have a fitted effect of over 60% in size
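Stable Schneider cell line, Gal4 DNA-binding domain fused to ROR gamma, UAS-luciferase. Cmpd 1 hr RT → CuSO4 700 uM final → 20 hr RT → luciferase reagent 10 min → luminescence.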
Gal4-VP16 FLuc: VP16 counterscreen qHTS for inhibitors of ROR gamma transcriptional activity | Drosophila S2 Gal4-VP16 UAS-luciferase, luminescence, 20 h | Potency, µM (titrated, usually from 53.6 µM), inactives show top-dose activity, negative = inhibition, usual class: inhibitors | 310,000 tested, 3.5% active | AID 2546, 2010;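 further: Gal4-VP16 expression switched on by copper sulfate through the metallothionein promoter; nearly all actives have a fitted effect of over 50% in size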
* marks the source's active call; other numbers are inactive results; ? = inconclusive; / = no result shown; [ ] = dose if it differs, or a comment. Unless noted, the call rests on the fitted dose curve; in most records, active means well fitted curve in the direction sought with a large enough effect; inconclusive means small, poorly fitted or top-dose-only effect, or another doubt; inactive means no such curve, though single readings can be large; an effect the other way counts as inactive or inconclusive. Unless noted, on the % scale 0 is the no-effect control and ±100 the full control effect; potency means the concentration at half of the fitted maximal effect.

SMILES	ALDH1A1 block	Sfp PPTase inh	PLK1 PBD block	RORg inh	Gal4-VP16 FLuc
O=C(Oc1ccc(Oc2ccccc2)cc1)N1CCC(O)CC1	/	7.4%	1.9%	41.6%	-16.4%
O=C(N/N=C/c1ccc(Cl)cc1)c1ccc2nc[nH]c2c1	/	/	0.4%	/	/
CC(C)C[C@@H](CN1CCCC1CN1C(=S)NC[C@@H]1Cc1ccc(O)cc1)N1C[C@H](Cc2ccc(O)cc2)N(CCc2ccccc2)C1=S (stereo partly drawn)	/	/	-6.9%	/	/
CC1(C#CC[N+]2(C)CCCCC2)CCC2C(O1)c1ccccc1OC2(C)C (stereo not drawn)	31.6µM*	56.2µM*	?	12.6%	3.2%
Cn1c(=O)c2c(ncn2CC(=O)OCC(=O)c2ccc(Br)cc2)n(C)c1=O	/	/	-24.9%	/	/
COc1ccc(CC(=O)NCCc2ccc(S(N)(=O)=O)cc2)cc1	23.9%	22.7%	-4.3%	-20.7%	-3.5%
COc1ccc(S(=O)(=O)N2CCc3ccccc32)cc1C(=O)OCc1c(C)noc1C	3.16µM*	-2.1%	?	28.3%	2.6%
O=C(c1ccc2ccccc2c1)N1CCN(c2ccc(C(F)(F)F)cn2)CC1	15.8µM*	-10.5%	-0.2%	-0.5%	5.0%
N#Cc1ccc(CN2CC[C@@]3(CCCN(S(=O)(=O)c4ccccc4)C3)C2)cc1	-8.3%	27.6%	/	21.1%	-15.1%
Cc1cccc(-c2nsc(SCC(=O)Nc3nccs3)n2)c1	?	50.1µM*	18.9µM*	11.2µM*	-14.3%
O=C(COc1cccnc1[N+](=O)[O-])Nc1ccc(Cl)c(S(=O)(=O)N2CCOCC2)c1	14.1µM*	-0.1%	1.7%	16.8%	8.5%
Cc1nc(CN2CCC(c3ccccc3)CC2)cc(=O)[nH]1	-12.0%	19.0%	21.2µM*	-9.7%	-4.3%
CC1CCN(C(C)C(=O)Nc2ccccc2-c2ccccc2)CC1 (stereo not drawn)	-10.8%	-12.2%	-3.9%	11.5%	3.5%
CCN(CC)C[C@@H](O)c1ccc2ccc3ccccc3c2c1	9.6%[13.5 µM]	/	/	/	/
CC(C)(C)c1ccc(C(=O)NC(=O)COC(=O)c2ccc(Br)o2)cc1	/	/	-12.4%	/	/
COC(=O)c1ccc(N2NC(=O)/C(=C/c3ccc(-c4ccc(Cl)c(C(=O)O)c4)o3)C2=O)cc1	8.91µM*	-9.8%	16.8µM*	-21.2%	-10.0%
COCCN1C(=O)CCC1(C)C(=O)NC1CCCCC1 (stereo not drawn)	/	/	1.9%	/	/
CCCCC(=O)N1C/C=C\C(c2ccc(OC)cc2)N(Cc2ccc(F)cc2)C(=O)[C@H]1Cc1ccccc1 (stereo partly drawn)	/	2.8%	-13.6%	?	?
O=C(NNC1=Nc2ccccc2SC1)c1ccc(F)cc1	/	13.3%	-4.6%	?	3.55µM*
CC(=O)NC(C)c1nc2ccccc2n1CC(=O)NC(C)CCc1ccccc1 (stereo not drawn)	-11.7%	17.6%	8.2%	12.6µM*	-2.5%
O=C(CCCn1c(=S)[nH]c2cc3c(cc2c1=O)OCO3)N1CCN(c2ccccc2F)CC1	-4.2%	9.7%	0.8%	12.6µM*	7.94µM*
O=C(O)c1cccnc1SC1CC(=O)N(c2cccc(C(F)(F)F)c2)C1=O (stereo not drawn)	12.6µM*	0.6%	-9.5%	2.9%	-4.0%
CCCn1c(C)nc2c(N3CCC(N(C)C)C3)nc(C)nc21 (stereo not drawn)	0.3%	25.1%	/	-7.6%	-4.3%
CC(C)N1CCN(c2ccncc2S(=O)(=O)N2CCN(C)CC2)CC1	/	/	-9.8%	/	/
O=C(COC(=O)C12CC3CC(CC(Br)(C3)C1)C2)Nc1c(F)cccc1F	/	/	0.7%	/	/
SMILES	ALDH1A1 block	Sfp PPTase inh	PLK1 PBD block	RORg inh	Gal4-VP16 FLuc
C/C(=N\NC(=O)C(c1ccccc1)c1ccccc1)c1ccccn1	-2.8%	3.6%	-2.2%	0.631µM*	1.58µM*
Nc1nc(Nc2ccccc2)nc2c1ncn2[C@@H]1O[C@@H](CO)[C@H](O)[C@H]1O	-10.3%	5.6%	/	-0.1%	?
Cc1ccc(NC(=O)Nc2sc(=S)n(C)c2C)cc1	-13.1%	56.2µM*	?	17.2%	10.1%
C[C@@H]1CN([C@@H](C)CO)C(=O)c2cc(-c3cccnc3)cnc2O[C@H]1CN(C)C(=O)c1cccc(F)c1	/	/	-2.3%	/	/
CCOc1cc(/C=N/Nc2nn3cnnc3c3ccccc23)ccc1O	/	?	-19.5%	-31.4%	-19.0%
Cc1nc(C)c(C(=O)Nc2ccc(Oc3ccccc3)cc2)o1	31.6µM*	0.5%	-19.3%	?	?
Cc1ccc(Cl)cc1N1CCN(C(=O)Cn2ccc3ccccc3c2=O)CC1	20µM*	10.1%	-7.0%	32.1%	9.5%
CN(C)S(=O)(=O)c1ccc(C(=O)NCC2CC2(Cl)Cl)cc1 (stereo not drawn)	/	-0.6%	23.8µM*	23.1%	?
CNc1nc(-c2c[nH]c3ccccc23)cs1	7.08µM*	56.2µM*	?	?	2.7%
COc1ccc(-c2nnc(SCC(=O)NNC(=O)Cc3ccccc3)n2C)cc1OC	-0.6%	-0.6%	26.7µM*	-9.9%	-1.8%
CCCCCCCCCCCCCCCCCCOC[C@H](COP(=O)([O-])OCC[N+](C)(C)C)OC(C)=O	8.6%	12.0%	/	-2.3%	6.2%
CC(=O)O[C@H]1C(=O)[C@@]2(C)C([C@H](OC(=O)c3ccccc3)[C@]3(O)C[C@H](OC(=O)[C@H](O)[C@@H](NC(=O)c4ccccc4)c4ccccc4)C(C)=C1C3(C)C)[C@]1(OC(C)=O)CO[C@@H]1C[C@@H]2O (stereo partly drawn)	5.6%	44.7µM*	/	/	/
CCOC(=O)COc1ccc2ccccc2c1/C=C/[N+](=O)[O-]	12.6µM*	20µM*	5.97µM*	12.6µM*	6.31µM*
Cc1ccc(CNc2ccc(N3CCOCC3)cc2)s1	?	-11.7%	-5.3%	10.7%	?
Cc1cccc(-c2cc(C(=O)NCCCn3ccnc3)c3ccccc3n2)c1	-0.8%	-4.5%	/	-3.7%	7.4%
O=S(=O)(Nc1cccc(Cl)c1)c1ccc(-n2cccn2)cc1	/	4.2%	-14.1%	?	?
Cc1ccc2nc(NC(=O)c3ccccc3F)sc2c1	/	21.7%	-4.9%	1.26µM*	7.08µM*
NS(=O)(=O)c1ccc(NC(=S)NNC(=O)c2ccc(Br)o2)cc1	/	25.4%	-8.3%	6.8%	-21.6%
CCN(CC(=O)Nc1ccc(NC(C)=O)cc1)C(=O)c1ccc(N2CCC(C)CC2)c([N+](=O)[O-])c1	/	/	-14.1%	/	/
CC(C)[C@H]1COC(c2cc(Cl)cc(Cl)c2)=N1	-6.9%[120 µM]	11.7%	/	6.1%[96.6 µM]	8.3%[96.6 µM]
CSc1nc(N)nc(SCCS(=O)(=O)c2ccc(Cl)cc2)c1C#N	2.51µM*	-0.4%	-2.3%	?	-11.5%
CCOc1ccc(C(C)C)cc1S(=O)(=O)N1CCOCC1	8.91µM*	9.9%	0.2%	17.1%	-11.7%
S=C(Nc1ccccc1)Nc1ccc(Br)cn1	?	11.8%	-21.3%	0.891µM*	5.62µM*
C1CCC(n2nnnc2CN2CCN(C3CCCC3)CC2)CC1	-5.1%	23.9%	-14.1%	-6.4%	3.2%
CCOC(=O)C1CCN(C(=O)C2c3ccccc3C(=O)N(C)C2c2ccc(OC)cc2)CC1 (stereo not drawn)	2.82µM*	9.0%	-5.2%	40.3%[0.365 µM]	/
